Compounds without any hit were thinned out: in the full panel of roughly 83,000, 20% have a hit.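 In brief: 96-well plates, 48 h treatment, single concentration, percent growth endpoint.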 Values without a mark were called inactive. Active and inactive are the calls of the source. How the source made its calls: active means growth percent below 10; inactive means the rest.

For one assay, the system named is SK-MEL-5 melanoma. As to the kind of experiment: NCI-60 one-dose screen, 48 h (100 = growth as untreated, 0 = no growth, -100 = all killed). Particulars: 10 µM unless noted.
For the compound `CC1(C)N=C(N)N=C(N)N1c1ccc(OCCCCOc2ccc(S(=O)(=O)F)cc2)c(Cl)c1`, the growth was 9.68% (active).
Same read-out and setting: then `CCCCOC(=O)c1ccccc1C(=O)O.CCCCOC(=O)c1ccccc1C(=O)O.[Cu+2]`, with 98%; and `O=[N+]([O-])c1ccc2cnn(CSP(=S)(c3ccccc3)c3ccccc3)c2c1`, with 56%; and `CCN(CC)c1ccc(C=C2C(=O)NC(=S)NC2=O)cc1`, with 93.4%.
`[O]=[Sn]([CH]1CCCCC1)[CH]1CCCCC1`: the growth was -98.5% (active).
Take `ClCCN(CCCl)c1nc(Cl)c(C2CC(c3ccccc3)=NN2c2ccccc2)s1` (stereo not drawn): the growth is 89.1%.
For `CC(=O)C1CCC2C3CC=C4CC(OC(=O)Cc5ccc(N(CCCl)CCCl)cc5)CCC4(C)C3CCC12C` (stereo not drawn), the growth was 94.5%.
For `Cc1ccccc1O`, the growth was 106%.
On to `O=[N+]([O-])c1ccccc1N1CCNCC1`, for which the growth is 102%.
Consider `CC(=O)Nc1ccc(C=C2C(=O)NC(=O)NC2=O)cc1`, for which the growth is 115%.

The test system of a further assay is UACC-62 melanoma. Described as above. Particulars: 10 µM unless noted.
Consider `ClCCN(CCCl)C(c1ccccc1)c1ccc(Cl)cc1` (stereo not drawn), for which the growth was 63.8%.
On the same count and under the same terms, as for `CCCCn1cc(C(=O)/C(C#N)=C/c2cc3ccccc3nc2Cl)c2cc(OC)ccc21`, the figure is 81.4%; as for `CCCCNCCc1ccccn1`, 109%.
Still for that read-out and setting: then `CC(=O)C1C(=O)N(C)C(=O)N(C)C1=O`, with 110%; and `CC1(C)N=C(N)N=C(N)N1c1cccc(C(=O)Nc2cccc(S(=O)(=O)F)c2)c1`, with 99%.
As to `C[C@]12CC[C@@H]3C4=C(CC[C@H]3[C@@H]1CC[C@@H]2O)CC(=O)CC4`, the growth was 83.3%.
Still for that read-out and setting: as for `Oc1ccccc1OB(Oc1ccccc1O)N(CCCl)CCCl`, the figure is 94.7%; as for `NC(Cc1ccc2c(c1)OCO2)c1ccc2c(c1)OCO2` (stereo not drawn), 92.6%.
With `COc1ccc(-c2ccc(OC)c(OC)c2OC)cc1`, the growth was 34.4%.
Same read-out and setting: as for `CC1(C)N=C(N)N=C(N)N1c1ccc(CCCCc2ccc(S(=O)(=O)F)cc2)c(Cl)c1`, the figure is 18.3%; as for `COc1ccc(C2=NN(c3ccccc3)C(c3sc(N(CCCl)CCCl)nc3Cl)C2)cc1` (stereo not drawn), 65.1%; as for `N#CC1c2ccccc2C=CN1C(=O)c1ccc(N(CCCl)CCCl)cc1` (stereo not drawn), 71.7%.
On to `CSc1ccccc1NP1(=O)OCC(C)([N+](=O)[O-])CO1` (stereo not drawn), for which the growth is 101%.
For the compound `Cc1ccc(N)cc1[As]=[As]c1cc(N)ccc1C` (stereo not drawn), the growth is -90.4% (active).
As to `C/C(=N/OC(=O)N(C)C)c1cc(Cl)ccc1Cl`, the growth was 108%.
On to `CCC(C)[C@H]1O[C@]2(C=C[C@@H]1C)C[C@@H]1C[C@@H](C/C=C(\C)[C@@H](OC3C[C@H](OC)C(O[C@H]4C[C@H](OC)[C@@H](O)[C@H](C)O4)[C@H](C)O3)[C@@H](C)/C=C/C=C3\CO[C@@H]4[C@H](O)C(C)=C[C@@H](C(=O)O1)[C@]34O)O2` (stereo partly drawn), for which the growth is -35% (active).
Same read-out and setting: then `CC1(C)N=C(N)N=C(N)N1c1ccc(CCCCc2ccc(S(=O)(=O)F)cc2)cc1`, with 19.8%; and `Cc1ccc(C(=O)C2CN(C)CCC2(O)c2ccc(C)cc2)cc1` (stereo not drawn), with 117%; and `O=S(=O)(O)c1ccc(-c2ccc([As](=O)(O)O)cc2)cc1`, with 98%.
With `O=[N+]([O-])c1cc([N+](=O)[O-])c(Cl)c(Cl)c1Cl`, the growth was 14.6%.
Turning to `C=CCC1(CC)C(=O)NC(=S)NC1=O`, the growth was 101%.
On the same count and under the same terms, then `C/C(=N/OC(=O)N(C)C)c1ccc(Cl)cc1Cl`, with 98.7%; and `CCC[CH2][Sn]([CH2]CCC)([CH2]CCC)[O]C(=O)CC`, with -90% (active); and `O=C(NCc1ccc([N+](=O)[O-])cc1)Nc1ccc(S(=O)(=O)F)cc1`, with 65.1%.
As to `n1nc(-c2nonc2-c2nn[nH]n2)n[nH]1`, the growth is 107%.
Turning to `CNC(=O)Oc1ccccc1-c1ccccc1`, the growth was 102%.
With `CC1(C)N=C(N)N=C(N)N1c1ccc(OCCCCOc2ccc(S(=O)(=O)F)cc2)c(Cl)c1`, the growth was 17.2%.
Consider `CCCCOC(=O)c1ccccc1C(=O)O.CCCCOC(=O)c1ccccc1C(=O)O.[Cu+2]`, for which the growth was 111%.
For the compound `O=[N+]([O-])c1ccc2cnn(CSP(=S)(c3ccccc3)c3ccccc3)c2c1`, the growth was 43%.
Turning to `NC(=O)C(Cl)Cl`, the growth is 105%.
Consider `CCN(CC)c1ccc(C=C2C(=O)NC(=S)NC2=O)cc1`, for which the growth was 85.9%.
As for `Clc1ccc(SSC(Cl)(Cl)Cl)cc1`, the growth was 116%.
On the same count and under the same terms, as for `[O]=[Sn]([CH]1CCCCC1)[CH]1CCCCC1`, the figure is -93.3% (active); as for `ClCCN(CCCl)c1nc(Cl)c(C2CC(c3ccccc3)=NN2c2ccccc2)s1` (stereo not drawn), 60.9%.
Still for that read-out and setting: then `CC(=O)C1CCC2C3CC=C4CC(OC(=O)Cc5ccc(N(CCCl)CCCl)cc5)CCC4(C)C3CCC12C` (stereo not drawn), with 91.4%.
Turning to `Cc1ccccc1O`, the growth is 107%.
As for `O=[N+]([O-])c1ccccc1N1CCNCC1`, the growth is 95.8%.
For the compound `CC(=O)Nc1ccc(C=C2C(=O)NC(=O)NC2=O)cc1`, the growth was 99.1%.

Values taken from PubChem BioAssay (NCI).
